{"source": "PubChem BioAssay AID1851", "about": "(National Center for Advancing Translational Sciences (NCATS), 2009)", "note": "The whole screen tested about 16,000 compounds, of which about 5,700 (36%) were called active. About 24% were inconclusive and are not listed. Calls come from the whole dose curve; as a rule, active = well fitted curve in the direction sought with a large enough effect; inconclusive = small, poorly fitted or top-dose-only effect, or effect the other way; inactive = no such curve, though single readings can be large or run the other way. The list shows a part of the results. % is set by controls: 0 for no effect and ±100 for the full control effect.", "data": [{"biological_target": "Cytochrome P450 1A2 (Homo sapiens) (UniProt P05177)", "sequence (P05177 whole entry, looked up)": "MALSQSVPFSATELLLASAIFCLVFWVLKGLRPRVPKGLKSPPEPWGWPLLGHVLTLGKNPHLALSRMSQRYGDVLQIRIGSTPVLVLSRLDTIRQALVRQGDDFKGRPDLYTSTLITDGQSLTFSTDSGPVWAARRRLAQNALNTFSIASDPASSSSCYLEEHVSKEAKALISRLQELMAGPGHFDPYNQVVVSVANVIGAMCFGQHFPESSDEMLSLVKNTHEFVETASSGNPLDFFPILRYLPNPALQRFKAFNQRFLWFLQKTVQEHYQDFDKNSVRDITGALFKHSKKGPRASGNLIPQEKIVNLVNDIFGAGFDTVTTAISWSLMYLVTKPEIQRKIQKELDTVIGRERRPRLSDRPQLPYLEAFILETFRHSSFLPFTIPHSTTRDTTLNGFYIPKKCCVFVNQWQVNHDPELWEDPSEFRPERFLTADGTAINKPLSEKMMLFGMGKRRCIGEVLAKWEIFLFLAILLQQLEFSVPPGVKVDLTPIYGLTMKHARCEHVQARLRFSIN", "assay": "Cytochrome panel assay with activity outcomes", "conditions": "recombinant CYP, pro-luciferin dealkylation, luminescence, p450-cyp1a2; series mostly up to 57.1 µM", "values": [{"smiles": "CNc1ncnc2ccc(-c3cccc(OC)c3)cc12", "AC50": "0.501 µM (active)"}, {"smiles": "COc1cccc(-c2cc(C(F)(F)F)nc(N3CCCCC3)n2)c1", "AC50": "1 µM (active)"}, {"smiles": "COc1ncc2nc(-c3cccs3)c(=O)n(C)c2n1", "AC50": "2 µM (active)"}, {"smiles": "CC(C)OCCCn1c(=S)[nH]c2ncccc2c1=O", "AC50": "2.51 µM (active)"}, {"smiles": "CC(=O)c1cn(CC(=O)Nc2c(C)cccc2C)c2ccccc12", "AC50": "inactive"}, {"smiles": "N[C@H](C(=O)O)[C@@H]1C[C@@H]1C(=O)O", "AC50": "inactive"}, {"smiles": "Cc1ccc(N=Nc2c(N)n(-c3ccccc3)[nH]c2=O)cc1", "AC50": "2.82 µM (active)"}, {"smiles": "CCOC(=O)c1c(NC(=O)CSc2nnc(C)s2)sc2c1CCCCC2", "AC50": "8.91 µM (active)"}, {"smiles": "COc1ccc(C(=O)N2CCC3(CC2)CCN(C(c2ccccc2)c2ccccc2)CC3)cc1", "AC50": "inactive"}, {"smiles": "COC(=O)c1c(NC(C)=O)sc(Cc2ccccc2)c1C", "AC50": "1.58 µM (active)"}, {"smiles": "COc1cccc(C2C(C(=O)c3cc4ccccc4o3)=C(O)C(=O)N2c2cc(C)on2)c1OC", "note": "(stereo not drawn)", "AC50": "inactive"}, {"smiles": "COn1c(SC(C)C)nc2ccccc2c1=O", "AC50": "0.708 µM (active)"}, {"smiles": "COc1ccc2c(c1OC)C(=O)OC2Nc1ncccc1C", "note": "(stereo not drawn)", "AC50": "inactive"}, {"smiles": "C/C(CCN1CCc2nc(-c3ccccc3)c(-c3ccccc3)cc2C1)=N\\OC[C@@H](O)[C@@H]1O[C@@H]2OC(C)(C)O[C@@H]2[C@H]1O", "activity, negative = inhibition": "-5.51% [at 11.4 µM] (inactive)"}, {"smiles": "O=C(CCn1c(=S)[nH]c2ccccc2c1=O)NCCCN1CCOCC1", "AC50": "inactive"}, {"smiles": "FC(F)(F)c1cc(CN2CC3(CCNCC3)C2)cc(C(F)(F)F)c1", "AC50": "inactive"}, {"smiles": "COc1ccc(-c2nc3cnc(OC)nc3n(C)c2=O)cc1", "AC50": "2.51 µM (active)"}, {"smiles": "C[C@@H](C(=O)O)[C@H]1C[C@]1(C)[C@H](NC(=O)OCc1ccccc1)c1ccccc1", "AC50": "inactive"}, {"smiles": "C=CCC(C(=O)OC)(C(=O)OC)c1ccc([N+](=O)[O-])cn1", "AC50": "inactive"}, {"smiles": "O=C1NC(c2ccc(Br)cc2)Nc2sc3c(c21)CCC3", "note": "(stereo not drawn)", "AC50": "2.51 µM (active)"}, {"smiles": "CO/N=C(\\C(=O)N[C@@H]1C(=O)N2C(C(=O)[O-])=C(C[N+]3(C)CCCC3)CS[C@@H]12)c1csc(N)n1", "AC50": "inactive"}, {"smiles": "N#Cc1ccc(-c2ccc(F)cc2)nc1Sc1ccccc1", "AC50": "0.891 µM (active)"}, {"smiles": "COc1ccc(-c2cc(C(=O)Nc3cnn(Cc4ccccc4C)c3)no2)cc1OC", "AC50": "inactive"}, {"smiles": "O=C(CP(=O)(c1ccccc1)c1ccccc1)Nn1cnnc1", "AC50": "inactive"}, {"smiles": "Cc1ccc(-c2c(C)sc(NC(=O)C3C4CCC(O4)C3C(=O)O)c2C(=O)OC(C)C)cc1", "note": "(stereo not drawn)", "AC50": "inactive"}, {"smiles": "Cc1c(NC(=S)N/N=C/c2ccc(O)cc2)c(=O)n(-c2ccccc2)n1C", "AC50": "inactive"}, {"smiles": "Cn1c(=O)cnc2cnc(Oc3ccccc3)nc21", "AC50": "10 µM (active)"}, {"smiles": "CN(C)C(=O)CCc1nc(-c2ccc(C(C)(C)C)cc2)no1", "AC50": "6.31 µM (active)"}]}]}
